# From PubChem BioAssay (NCATS)
# Results filed as inconclusive are left out. A call without a number means that no potency is given here. Activity calls are given as the source filed them. Unless noted, the call rests on the fitted dose curve.
# Test system: not listed separately
# Assay: qHTS for Inhibitors of the Functional Ribonucleoprotein Complex (vRNP) of Lassa (LASV) Arenavirus: Viability assay - alamar blue signal for LASV Primary Screen (AID 1347083; calls by dose curve; tested in HEK293 reporter line; further: nearly all actives have a fitted effect of over 80% in size)
# Details: cell viability, alamar blue fluorescence (LASV minigenome counter-screen); series mostly up to 57.5 µM
# Potency means the concentration at half of the fitted maximal effect.
row,Structure (SMILES),Potency
1,CC(C)n1nc(-c2cc3cc(O)ccc3[nH]2)c2c(N)ncnc21,1.78 µM (active)
2,CCCCCN=C(N)N/N=C/c1c[nH]c2ccc(OC)cc12,inactive
3,O[C@@H](COc1cccc2ncccc12)CN1CCN(C2c3ccccc3[C@@H]3[C@H](c4ccccc42)C3(F)F)CC1 (stereo partly drawn),12.2 µM (active)
4,CCCCCCCCCCCCCCCC[n+]1ccccc1,15.8 µM (active)
5,Clc1ccccc1C(c1ccccc1)(c1ccccc1)n1ccnc1,inactive
6,COc1cccc2c1C(=O)c1c(O)c3c(c(O)c1C2=O)C[C@@](O)(C(C)=O)C[C@@H]3O[C@H]1C[C@H](N)[C@H](O)[C@H](C)O1,0.891 µM (active)
7,CCOC(=O)N1CCC(n2c(=O)[nH]c3cc(Cl)ccc32)CC1,inactive
8,O=C1[C@H]2CCCC[C@H]2C(=O)N1CCCCN1CCN(c2nsc3ccccc23)CC1,inactive

# Test system: not listed separately
# Assay: qHTS for Inhibitors of the Functional Ribonucleoprotein Complex (vRNP) of Lymphocytic Choriomeningitis Arenaviruses (LCMV): Viability assay - alamar blue signal for LCMV Primary Screen (AID 1347085; calls by dose curve; tested in HEK293 reporter line; further: nearly all actives have a fitted effect of over 80% in size)
# Details: alamar blue viability counter-screen, LCMV vRNP screen cells; series mostly up to 57.5 µM
row,Structure (SMILES),Potency
1,Oc1c(Cl)cc(Cl)c(Cl)c1Cc1c(O)c(Cl)cc(Cl)c1Cl,inactive
2,O=C(O)c1ccc(OCCCOc2ccc(C(=O)O)cc2)cc1,inactive
3,CO[C@@H]1[C@@H](OC)[C@H](C)[C@@](O)(CC(=O)O)O[C@H]1[C@H](C)[C@H]1O[C@@]2(CC[C@@](C)([C@H]3CC[C@@](C)([C@@H]4O[C@@H]([C@H]5O[C@](C)(O)[C@H](C)C[C@@H]5C)C[C@@H]4OC4C[C@H](OC)[C@@H](OC)[C@H](C)O4)O3)O2)C[C@H](O)[C@H]1C (stereo partly drawn),2 µM (active)
4,Nc1c2ccccc2nc2ccccc12,14.1 µM (active)
5,Clc1ccccc1C(c1ccccc1)(c1ccccc1)n1ccnc1,inactive
6,Clc1ccc(CSC(Cn2ccnc2)c2ccc(Cl)cc2Cl)cc1 (stereo not drawn),inactive
7,CC(=O)SC[C@@H](Cc1ccccc1)C(=O)NCC(=O)OCc1ccccc1,inactive
8,COc1cccc2c1C(=O)c1c(O)c3c(c(O)c1C2=O)C[C@@](O)(C(C)=O)C[C@@H]3O[C@H]1C[C@H](N)[C@H](O)[C@H](C)O1,0.355 µM (active)
9,COC(=O)c1nc(Cl)c(Cl)nc1N,inactive
10,Cc1nc2ccccc2n1Cc1ccc(Cl)cc1,inactive
11,O=C(Nc1ccc(Cl)cc1)Nc1ccc(Cl)c(C(F)(F)F)c1,14.1 µM (active)
12,CC[N+](CC)(CC)CCOc1ccc(/C=C/c2ccccc2)cc1,inactive
13,CCOC(=O)N1CCC(n2c(=O)[nH]c3cc(Cl)ccc32)CC1,inactive
14,O=C1[C@H]2CCCC[C@H]2C(=O)N1CCCCN1CCN(c2nsc3ccccc23)CC1,inactive

# Target: Nucleoprotein (Lymphocytic choriomeningitis virus (strain Armstrong)) (UniProt P09992)
# Assay: qHTS for Inhibitors of the Functional Ribonucleoprotein Complex (vRNP) of Lymphocytic Choriomeningitis Arenaviruses (LCMV): LCMV Primary Screen - GLuc reporter signal (AID 1347086); further: nearly all actives have a fitted effect of over 70% in size
# Details: LCMV minigenome vRNP cell assay, Gaussia luciferase reporter; series mostly up to 57.5 µM
# Nucleoprotein (Lymphocytic choriomeningitis virus (strain Armstrong)), sequence (P09992 whole entry, looked up): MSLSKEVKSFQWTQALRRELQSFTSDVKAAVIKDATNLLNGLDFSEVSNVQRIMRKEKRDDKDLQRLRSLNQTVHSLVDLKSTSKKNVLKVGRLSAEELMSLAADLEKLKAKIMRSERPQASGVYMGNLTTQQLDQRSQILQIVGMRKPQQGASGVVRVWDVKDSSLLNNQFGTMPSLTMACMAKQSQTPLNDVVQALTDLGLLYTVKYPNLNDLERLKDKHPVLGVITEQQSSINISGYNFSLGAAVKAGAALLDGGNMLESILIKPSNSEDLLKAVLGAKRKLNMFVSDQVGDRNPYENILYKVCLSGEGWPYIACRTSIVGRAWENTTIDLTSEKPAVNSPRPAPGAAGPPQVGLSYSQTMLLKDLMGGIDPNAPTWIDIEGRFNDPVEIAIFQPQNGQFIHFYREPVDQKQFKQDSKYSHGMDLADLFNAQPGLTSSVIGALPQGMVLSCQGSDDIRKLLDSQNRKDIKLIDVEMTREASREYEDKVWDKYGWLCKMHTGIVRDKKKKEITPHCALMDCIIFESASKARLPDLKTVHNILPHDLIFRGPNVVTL
row,Structure (SMILES),Potency
1,Cc1ccc2nc(N)[nH]c(=O)c2c1Sc1ccncc1,inactive
2,COc1cc(CC(C)N)c(OC)cc1Br (stereo not drawn),inactive
3,CC(C)n1nc(-c2cc3cc(O)ccc3[nH]2)c2c(N)ncnc21,1.78 µM (active)
4,CC[C@]1(O)CC[C@H]2[C@@H]3CCC4=CCCC[C@@H]4[C@H]3CC[C@@]21C,inactive
5,CC[C@]12CCCN3CCc4c(n(c5ccccc45)C(=O)C1)[C@@H]32,7.08 µM (active)
6,CN1CCCC(n2nc(Cc3ccc(Cl)cc3)c3ccccc3c2=O)CC1 (stereo not drawn),inactive
7,O=C(O)c1ccc(OCCCOc2ccc(C(=O)O)cc2)cc1,inactive
8,CO[C@@H]1[C@@H](OC)[C@H](C)[C@@](O)(CC(=O)O)O[C@H]1[C@H](C)[C@H]1O[C@@]2(CC[C@@](C)([C@H]3CC[C@@](C)([C@@H]4O[C@@H]([C@H]5O[C@](C)(O)[C@H](C)C[C@@H]5C)C[C@@H]4OC4C[C@H](OC)[C@@H](OC)[C@H](C)O4)O3)O2)C[C@H](O)[C@H]1C (stereo partly drawn),0.562 µM (active)
9,COC(=O)Nc1nc2ccc(S(=O)c3ccccc3)cc2[nH]1 (stereo not drawn),inactive
10,Clc1ccccc1C(c1ccccc1)(c1ccccc1)n1ccnc1,inactive
11,Clc1ccc(CSC(Cn2ccnc2)c2ccc(Cl)cc2Cl)cc1 (stereo not drawn),inactive
12,COc1ccc(-c2nc3ccc(C4=NNC(=O)CC4C)cc3[nH]2)cc1 (stereo not drawn),inactive
13,CC(=O)SC[C@@H](Cc1ccccc1)C(=O)NCC(=O)OCc1ccccc1,inactive
14,Cc1cc2nc3ccc(=[N+](C)C)cc-3sc2cc1N,6.31 µM (active)
15,Cc1cc(C2CCCCC2)n(O)c(=O)c1,inactive
16,CC[N+](CC)(CC)CCOc1ccc(/C=C/c2ccccc2)cc1,inactive
17,O=C1[C@H]2CCCC[C@H]2C(=O)N1CCCCN1CCN(c2nsc3ccccc23)CC1,inactive
18,C[C@@H]1C[C@H]2[C@@H]3CCC4=CC(=O)C=C[C@]4(C)[C@@]3(Cl)[C@@H](O)C[C@]2(C)[C@@]1(OC(=O)c1ccco1)C(=O)CCl,inactive

# Test system: not listed separately
# Assay: qHTS of pediatric cancer cell lines to identify multiple opportunities for drug repurposing: Primary screen for TC32 cells (AID 1347089; active means well fitted cell-killing curve with a large enough effect; further: nearly all actives have a fitted effect of over 60% in size)
# Details: TC32 Ewing sarcoma viability, CellTiter-Glo luminescence, 48 h; series mostly up to 45.8 µM
# How it was run: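 TC32 cells, 500-1,000/well in growth medium, compound-treated 48 h at 37 °C; viability from CellTiter-Glo luminescence. Primary screen: MIPE 11-point (0.78 nM–46 µM final), NPC 8-point (0.59 nM–46 µM final); confirmatory at 11-point dilutions.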
row,Structure (SMILES),Potency
1,CC[n+]1c(-c2ccccc2)c2cc(N)ccc2c2ccc(N)cc21,8.36 µM (active)
2,CC[C@H](O)C(C[C@H](C)N(C)C)(c1ccccc1)c1ccccc1,inactive
3,Cc1ccc([N+](=O)[O-])[c]2c1[O][Hg]2,0.264 µM (active)
4,CN(C)C(=S)SSC(=S)N(C)C,4.19 µM (active)
5,CCO[C@H]1O[C@@H]2OC3(C)CC[C@H]4[C@H](C)CC[C@@H]([C@H]1C)[C@@]24OO3,inactive
6,N#Cc1nn(-c2c(Cl)cc(C(F)(F)F)cc2Cl)c(N)c1S(=O)C(F)(F)F (stereo not drawn),inactive
7,C[C@H](N)[C@H](O)c1ccc(O)c(O)c1,inactive
8,C[C@H](CN1CCOCC1)C(C(=O)N1CCCC1)(c1ccccc1)c1ccccc1,inactive
